Experimental data as given in article PMC9911399, “Two distinct binding modes provide the RNA-binding protein RbFox with extraordinary sequence specificity”.
Substitutions are numbered along the chain they refer to; changes in the protein carry UniProt numbers. The full ranking holds about 16,000 sequences; the median of “ka relative to ugcaugu” is about 0.096, and the highest 2% start at about 0.35. The entries come from a sample that favours the highest values as a whole.

T1: RBFOX1 RRM RbFoxmut (Fox-RRM*) (Homo sapiens, UniProt Q9NWB1 109-208, R118D;E147R;N151S;E152T)
T1 sequence: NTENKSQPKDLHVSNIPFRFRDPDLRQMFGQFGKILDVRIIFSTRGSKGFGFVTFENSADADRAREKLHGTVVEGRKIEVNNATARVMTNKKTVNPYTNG

B1: UCCAGCA (DNA:RNA)
RNA: GGGAGACCGGAAUUCAGAUUGUCCUCCAGCAUUAAAUCCCGUCGUAGCCACCA
DNA 1: CAATCTGAATTCCGGTCTCCC
DNA 2: TGGTGGCTACGACGGGATT
B2: GGAUCGG (DNA:RNA)
RNA: GGGAGACCGGAAUUCAGAUUGUCCGGAUCGGUUAAAUCCCGUCGUAGCCACCA
DNA 1: CAATCTGAATTCCGGTCTCCC
DNA 2: TGGTGGCTACGACGGGATT
B3: CACCACG (DNA:RNA)
RNA: B1 RNA with U25C, C26A, A28C, G29A, A31G
DNA 1: CAATCTGAATTCCGGTCTCCC
DNA 2: TGGTGGCTACGACGGGATT
B4: CGGAUCG (DNA:RNA)
RNA: B2 RNA with G25C, A27G, U28A, C29U, G30C
DNA 1: CAATCTGAATTCCGGTCTCCC
DNA 2: TGGTGGCTACGACGGGATT
B5: AGAUCGU (DNA:RNA)
RNA: B2 RNA with G25A, G31U
DNA 1: CAATCTGAATTCCGGTCTCCC
DNA 2: TGGTGGCTACGACGGGATT
B6: CGAUCGU (DNA:RNA)
RNA: B2 RNA with G25C, G31U
DNA 1: CAATCTGAATTCCGGTCTCCC
DNA 2: TGGTGGCTACGACGGGATT
B7: GUAUAUG (DNA:RNA)
RNA: B2 RNA with G26U, C29A, G30U
DNA 1: CAATCTGAATTCCGGTCTCCC
DNA 2: TGGTGGCTACGACGGGATT
B8: GGAUCGU (DNA:RNA)
RNA: B2 RNA with G31U
DNA 1: CAATCTGAATTCCGGTCTCCC
DNA 2: TGGTGGCTACGACGGGATT
B9: GGGAUCG (DNA:RNA)
RNA: B2 RNA with A27G, U28A, C29U, G30C
DNA 1: CAATCTGAATTCCGGTCTCCC
DNA 2: TGGTGGCTACGACGGGATT
B10: GGAUAUG (DNA:RNA)
RNA: B2 RNA with C29A, G30U
DNA 1: CAATCTGAATTCCGGTCTCCC
DNA 2: TGGTGGCTACGACGGGATT
B11: GGGAUUG (DNA:RNA)
RNA: B2 RNA with A27G, U28A, C29U, G30U
DNA 1: CAATCTGAATTCCGGTCTCCC
DNA 2: TGGTGGCTACGACGGGATT
B12: CGAUAUG (DNA:RNA)
RNA: B2 RNA with G25C, C29A, G30U
DNA 1: CAATCTGAATTCCGGTCTCCC
DNA 2: TGGTGGCTACGACGGGATT
B13: GUGAGUC (DNA:RNA)
RNA: B1 RNA with U25G, C26U, C27G, C30U, A31C
DNA 1: CAATCTGAATTCCGGTCTCCC
DNA 2: TGGTGGCTACGACGGGATT
B14: UUCUCUG (DNA:RNA)
RNA: B2 RNA with G25U, G26U, A27C, G30U
DNA 1: CAATCTGAATTCCGGTCTCCC
DNA 2: TGGTGGCTACGACGGGATT
B15: UUAUUAA (DNA:RNA)
RNA: B2 RNA with G25U, G26U, C29U, G30A, G31A
DNA 1: CAATCTGAATTCCGGTCTCCC
DNA 2: TGGTGGCTACGACGGGATT
B16: UCGAGUG (DNA:RNA)
RNA: B1 RNA with C27G, C30U, A31G
DNA 1: CAATCTGAATTCCGGTCTCCC
DNA 2: TGGTGGCTACGACGGGATT
B17: CUUGCGU (DNA:RNA)
RNA: B2 RNA with G25C, G26U, A27U, U28G, G31U
DNA 1: CAATCTGAATTCCGGTCTCCC
DNA 2: TGGTGGCTACGACGGGATT
B18: AGCACGA (DNA:RNA)
RNA: B2 RNA with G25A, A27C, U28A, G31A
DNA 1: CAATCTGAATTCCGGTCTCCC
DNA 2: TGGTGGCTACGACGGGATT
B19: CCCCUGC (DNA:RNA)
RNA: B1 RNA with U25C, A28C, G29U, C30G, A31C
DNA 1: CAATCTGAATTCCGGTCTCCC
DNA 2: TGGTGGCTACGACGGGATT
B20: CUGCUUG (DNA:RNA)
RNA: B2 RNA with G25C, G26U, A27G, U28C, C29U, G30U
DNA 1: CAATCTGAATTCCGGTCTCCC
DNA 2: TGGTGGCTACGACGGGATT
B21: UGCUGCU (DNA:RNA)
RNA: B1 RNA with C26G, A28U, A31U
DNA 1: CAATCTGAATTCCGGTCTCCC
DNA 2: TGGTGGCTACGACGGGATT

Biological target: T1, RBFOX1 RRM RbFoxmut (Fox-RRM*)
Experiment: EMSA; HiTS-Eq, 1 nM pool, 10 min; buffer printed only for the single-RNA assays: 10 mM Tris pH 7.5, 150 mM NaCl, 3.4 mM EDTA, 0.001% NP-40, 30 C
Details: tags: His6 N-terminal (pET28a); label: 5' 32P
Outline: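 A pool of RNA with 7 randomized nucleotides, 5′-radiolabelled and with DNA-annealed flanks, was equilibrated at 1 nM for 10 min in 50 µL with purified RbFox RRM, wild type or mutant, across increasing protein concentrations. Free RNA was separated by 8% native PAGE, excised, reverse-transcribed, barcoded by PCR and sequenced. Relative association constants were obtained from read-count changes of each RNA species versus the control reaction and normalised to the cognate motif.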

Binder	binding signal
B1	0.123 KA relative to UGCAUGU
B2	0.176 KA relative to UGCAUGU
B3	0.125 KA relative to UGCAUGU
B4	0.331 KA relative to UGCAUGU
B5	0.105 KA relative to UGCAUGU
B6	0.118 KA relative to UGCAUGU
B7	0.199 KA relative to UGCAUGU
B8	0.354 KA relative to UGCAUGU
B9	0.369 KA relative to UGCAUGU
B10	0.496 KA relative to UGCAUGU
B11	0.282 KA relative to UGCAUGU
B12	0.159 KA relative to UGCAUGU
B13	0.138 KA relative to UGCAUGU
B14	0.0908 KA relative to UGCAUGU
B15	0.0751 KA relative to UGCAUGU
B16	0.167 KA relative to UGCAUGU
B17	0.154 KA relative to UGCAUGU
B18	0.141 KA relative to UGCAUGU
B19	0.0955 KA relative to UGCAUGU
B20	0.423 KA relative to UGCAUGU
B21	0.12 KA relative to UGCAUGU
